This is an account of results in PMC11062922 (Nature Chemical Biology, 2023).

Read-outs that look alike come from different tables or passages of the source.

What all share (set-up): species or system human, MV4-11 + K-562 + COLO205 + SK-N-BE2 + OVCAR-8
In assay [1] the test system is DCTPP1. To be noted: read-out: apparent Kd; compound concentrations:100 nM and 1000 nM (sheet 'Samples'); n = 1.
Assay [2] concerns JAK2. To be noted: read-out: apparent Kd; compound concentrations:100 nM and 1000 nM (sheet 'Samples'); n = 1.
Assay [3] has as its system MAPK14. To be noted: read-out: apparent Kd; compound concentrations:100 nM and 1000 nM (sheet 'Samples'); n = 1.
Assay [4] concerns MAPK8. To be noted: read-out: apparent Kd; compound concentrations:100 nM and 1000 nM (sheet 'Samples'); n = 1.
Assay [5] relates to MAPK9. To be noted: read-out: apparent Kd, n = 1.
Assay [6] has as its system MAPKAPK2. To be noted: read-out: apparent Kd; compound concentrations:100 nM and 1000 nM (sheet 'Samples'); n = 1.
Assay [7] deals with NLK. To be noted: read-out: apparent Kd; compound concentrations:100 nM and 1000 nM (sheet 'Samples'); n = 1.
In assay [8] the test system is PIP4K2C. To be noted: read-out: apparent Kd; compound concentrations:100 nM and 1000 nM (sheet 'Samples'); n = 1.
The subject of assay [9] is CSNK1D. To be noted: read-out: apparent Kd; compound concentrations: 100 nM and 1000 nM (sheet 'Samples'), CATDS: 0.46855924192133103; n = 1.
Assay [10] relates to PBK. To be noted: read-out: apparent Kd; compound concentrations: 100 nM and 1000 nM (sheet 'Samples'), CATDS: 0.53596365658376799; n = 1.
Assay [11] concerns CSNK2A1;CSNK2A3. To be noted: read-out: apparent Kd, compound concentrations: 100 nM and 1000 nM (sheet 'Samples'), n = 1.
Assay [12] concerns GAK. To be noted: read-out: apparent Kd; compound concentrations: 100 nM and 1000 nM (sheet 'Samples'), CATDS: 0.30476726939930399; n = 1.
Assay [13] has as its system TTK. To be noted: read-out: apparent Kd; compound concentrations: 100 nM and 1000 nM (sheet 'Samples'), CATDS: 0.21902937280851401; n = 1.
Assay [14] has as its system CSNK2A2. To be noted: read-out: apparent Kd, compound concentrations: 100 nM and 1000 nM (sheet 'Samples'), n = 1.
Assay [15] concerns CSNK1G1. To be noted: read-out: apparent Kd; compound concentrations: 100 nM and 1000 nM (sheet 'Samples'), CATDS: 0.44433796545528997; n = 1.
Assay [16] has as its system PKM. To be noted: read-out: apparent Kd, compound concentrations: 100 nM and 1000 nM (sheet 'Samples'), n = 1.
Assay [17] concerns DDR1. To be noted: read-out: apparent Kd; compound concentrations:100 nM and 1000 nM (sheet 'Samples'); n = 1.
Assay [18] concerns DDR2. To be noted: read-out: apparent Kd; compound concentrations:100 nM and 1000 nM (sheet 'Samples'); n = 1.
Assay [19] has as its system PIK3CD. To be noted: read-out: apparent Kd, n = 1.
Assay [20] concerns PDXK. To be noted: read-out: apparent Kd; compound concentrations:100 nM and 1000 nM (sheet 'Samples'); n = 1.
Assay [21] relates to PIK3C3. To be noted: read-out: apparent Kd; compound concentrations:100 nM and 1000 nM (sheet 'Samples'); n = 1.
Assay [22] deals with PIK3CB. To be noted: read-out: apparent Kd; compound concentrations:100 nM and 1000 nM (sheet 'Samples'); n = 1.
Assay [23] concerns T1, DJA1.
T1 construct: gene DNAJA1
To be noted: read-out: apparent Kd, compound concentrations: 100 nM and 1000 nM (sheet 'Samples'), n = 1.

Assay [24] deals with TTN. To be noted: read-out: apparent Kd; compound concentrations: 100 nM and 1000 nM (sheet 'Samples'), CATDS: 0.51725800618074103; n = 1.
In assay [25] the test system is GSK3A. To be noted: read-out: apparent Kd; compound concentrations: 100 nM and 1000 nM (sheet 'Samples'), CATDS: 0.123144126228622; n = 1.
In assay [26] the test system is GSK3B. To be noted: read-out: apparent Kd; compound concentrations: 100 nM and 1000 nM (sheet 'Samples'), CATDS: 0.119624186553648; n = 1.
The subject of assay [27] is HSP90AA1. To be noted: read-out: apparent Kd; compound concentrations: 100 nM and 1000 nM (sheet 'Samples'), CATDS: 5.4644283651895102E-2; n = 1.
Assay [28] concerns HSPE1. To be noted: read-out: apparent Kd; compound concentrations: 100 nM and 1000 nM (sheet 'Samples'), CATDS: 7.3409549069479094E-2; n = 1.
For assay [29], the system named is ICK. To be noted: read-out: apparent Kd; compound concentrations: 100 nM and 1000 nM (sheet 'Samples'), CATDS: 5.6639320482966701E-2; n = 1.
Assay [30] has as its system PGK1. To be noted: read-out: apparent Kd; compound concentrations: 100 nM and 1000 nM (sheet 'Samples'), CATDS: 0.319923610407498; n = 1.
The subject of assay [31] is PRKCA. To be noted: read-out: apparent Kd; compound concentrations: 100 nM and 1000 nM (sheet 'Samples'), CATDS: 8.5059417421235906E-2; n = 1.
Assay [32] relates to PRKCB. To be noted: read-out: apparent Kd; compound concentrations: 100 nM and 1000 nM (sheet 'Samples'), CATDS: 6.0874586242987201E-2; n = 1.
For assay [33], the system named is PRKCD. To be noted: read-out: apparent Kd; compound concentrations: 100 nM and 1000 nM (sheet 'Samples'), CATDS: 9.6711614393648698E-2; n = 1.
Assay [34] concerns RPS6KA6. To be noted: read-out: apparent Kd; compound concentrations: 100 nM and 1000 nM (sheet 'Samples'), CATDS: 9.9145612858777904E-2; n = 1.
Assay [35] relates to TESK1. To be noted: read-out: apparent Kd; compound concentrations: 100 nM and 1000 nM (sheet 'Samples'), CATDS: 5.61870576543727E-2; n = 1.
The subject of assay [36] is EGFR. To be noted: read-out: apparent Kd; compound concentrations: 100 nM and 1000 nM (sheet 'Samples'), CATDS: 1; n = 1.
The mark [37] stands for this setting: compound concentrations:100 nM and 1000 nM (sheet 'Samples').

In the case of `Cl.Cn1c(=O)c(Oc2ccc(F)cc2F)cc2cnc(NC3CCS(=O)(=O)CC3)nc21` [RO3308271-001], the potency estimated from few doses in [1] is 1310 nM; in assay [2], 494 nM; in [3], 16.5 nM; in assay [4], 922 nM; in assay [5] (setting [37]), 212 nM; in assay [6], 13.3 nM. Moreover, the potency estimated from few doses is 1220 nM in assay [7] and 1310 nM in [8].

On to `Cn1c(-c2ccncc2)c(-c2ccc(F)cc2)c2ncccc21` [RO1155240-000], for which the potency estimated from few doses was 2250 nM in assay [9] and 1720 nM in [10].

On to `CNc1nc(Nc2ccc(C(=O)N3CCOCC3)cc2OC)ncc1Cl` [HG-10-102-01], for which the potency estimated from few doses is 2220 nM in assay [11] (CATDS: 0.22184782024324001); 1180 nM in assay [12]; 1430 nM in assay [5] (compound concentrations: 100 nM and 1000 nM (sheet 'Samples'), CATDS: 0.27430209396639399); 2290 nM in assay [13].

`COc1cccc(-n2ncc3c(N/N=C/c4ccc(C)cc4)ncnc32)c1` [GW829877X]: the potency estimated from few doses in assay [14] (CATDS: 1) is 1940 nM.

Turning to `COc1cccc(NC(=O)Nc2ccc(C)c(-c3ccc(C(=O)Nc4ccncc4)cc3)c2)c1` [GSK1398474A], the potency estimated from few doses in assay [15] was 1890 nM; in assay [16] (CATDS: 0.57160468415719301), 1140 nM.

Consider `COC(=O)Nc1nc2cc(Oc3ccc(NC(=O)Nc4cc(F)ccc4F)cc3)ccc2[nH]1.Cl` [GW701424A], for which the potency estimated from few doses in assay [17] is 242 nM; in assay [18] it was 1120 nM; in assay [19] (setting [37]), 11.2 nM.

For `CC(=O)c1c(C)c2cnc(Nc3ccn(C)n3)nc2n(C2CCCC2)c1=O` [PFE-PKIS_44], the potency estimated from few doses in assay [11] (CATDS: 0.47499416496698399) is 2260 nM; in assay [14] (CATDS: 0.52778498170906496) it was 1830 nM.

Regarding `O=c1cc(N2CCOCC2)nc2n(Cc3cccc(Cl)c3Cl)c(C3CC3)nn12` [GSK2358994A], the potency estimated from few doses is 1200 nM in [1]; 2260 nM in assay [7]; 1950 nM in assay [20]; 9.02 nM in [21]; 3.64 nM in [22]; 14.2 nM in [19] (setting [37]).

Consider `Nc1nccc2scc(-c3ccc4c(c3)CCN4C(=O)Cc3cc(F)ccc3F)c12` [GSK2587663A], for which the potency estimated from few doses was 1090 nM in assay [23] (CATDS: 0.21507760056604699); 127 nM in [19] (compound concentrations: 100 nM and 1000 nM (sheet 'Samples'), CATDS: 0.41369424364853202); 83.2 nM in assay [24].

As to `Cn1cc(C2=C(c3cn(CCN)c4ccccc34)C(=O)NC2=O)c2ccccc21` [RO0318045-000], the potency estimated from few doses in assay [23] (CATDS: 6.3500397257876304E-2) was 1160 nM; in [25], 269 nM; in assay [26], 283 nM; in assay [27] it was 1910 nM; in assay [28], 782 nM; in [29], 1670 nM. Further, the potency estimated from few doses was 63.9 nM in assay [30]; 1680 nM in [16] (CATDS: 5.66229333393235E-2); 554 nM in [31]; 1320 nM in [32]; 423 nM in assay [33]; 403 nM in assay [34]. For the same compound, in assay [35], the potency estimated from few doses was 1720 nM.

Take `O=C(O[C@H]1CN[C@H](C#Cc2cc3ncnc(Nc4ccc(OCc5cccc(F)c5)c(Cl)c4)c3s2)C1)N1CCOCC1` [GW869810X]: the potency estimated from few doses in assay [36] was 72.2 nM.
